Data on five compounds can be found in PubChem BioAssay AID1347074 (Center for Chemical Genomics, University of Michigan, 2019).

SMILES strings stand for the structures. About 2,800 (6%) of roughly 47,000 compounds were called active. Shown is part of a subset that was picked to be rich in actives. Values without a mark were called inactive. No stated cut-off is given here; in the data, active means z-score above about 3 (passing the limit was not always enough); inactive means the rest.

In the test the target is Endoribonuclease Dicer (Homo sapiens) (UniProt Q9UPY3). The test can be described thus: inhibitors of Dicer pre-microRNA processing, primary screen, biochemical, cat-ELCCA, chemiluminescence (AID 1347074).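 Further: plate controls were vehicle for no effect and no enzyme for full effect; higher signal means more uncleaved substrate so more Dicer inhibition.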 The settings on record: cat-ELCCA pre-miR-21 Dicer processing, at 25 µM, active compounds read high.
Endoribonuclease Dicer (Homo sapiens), sequence (Q9UPY3 whole entry, looked up): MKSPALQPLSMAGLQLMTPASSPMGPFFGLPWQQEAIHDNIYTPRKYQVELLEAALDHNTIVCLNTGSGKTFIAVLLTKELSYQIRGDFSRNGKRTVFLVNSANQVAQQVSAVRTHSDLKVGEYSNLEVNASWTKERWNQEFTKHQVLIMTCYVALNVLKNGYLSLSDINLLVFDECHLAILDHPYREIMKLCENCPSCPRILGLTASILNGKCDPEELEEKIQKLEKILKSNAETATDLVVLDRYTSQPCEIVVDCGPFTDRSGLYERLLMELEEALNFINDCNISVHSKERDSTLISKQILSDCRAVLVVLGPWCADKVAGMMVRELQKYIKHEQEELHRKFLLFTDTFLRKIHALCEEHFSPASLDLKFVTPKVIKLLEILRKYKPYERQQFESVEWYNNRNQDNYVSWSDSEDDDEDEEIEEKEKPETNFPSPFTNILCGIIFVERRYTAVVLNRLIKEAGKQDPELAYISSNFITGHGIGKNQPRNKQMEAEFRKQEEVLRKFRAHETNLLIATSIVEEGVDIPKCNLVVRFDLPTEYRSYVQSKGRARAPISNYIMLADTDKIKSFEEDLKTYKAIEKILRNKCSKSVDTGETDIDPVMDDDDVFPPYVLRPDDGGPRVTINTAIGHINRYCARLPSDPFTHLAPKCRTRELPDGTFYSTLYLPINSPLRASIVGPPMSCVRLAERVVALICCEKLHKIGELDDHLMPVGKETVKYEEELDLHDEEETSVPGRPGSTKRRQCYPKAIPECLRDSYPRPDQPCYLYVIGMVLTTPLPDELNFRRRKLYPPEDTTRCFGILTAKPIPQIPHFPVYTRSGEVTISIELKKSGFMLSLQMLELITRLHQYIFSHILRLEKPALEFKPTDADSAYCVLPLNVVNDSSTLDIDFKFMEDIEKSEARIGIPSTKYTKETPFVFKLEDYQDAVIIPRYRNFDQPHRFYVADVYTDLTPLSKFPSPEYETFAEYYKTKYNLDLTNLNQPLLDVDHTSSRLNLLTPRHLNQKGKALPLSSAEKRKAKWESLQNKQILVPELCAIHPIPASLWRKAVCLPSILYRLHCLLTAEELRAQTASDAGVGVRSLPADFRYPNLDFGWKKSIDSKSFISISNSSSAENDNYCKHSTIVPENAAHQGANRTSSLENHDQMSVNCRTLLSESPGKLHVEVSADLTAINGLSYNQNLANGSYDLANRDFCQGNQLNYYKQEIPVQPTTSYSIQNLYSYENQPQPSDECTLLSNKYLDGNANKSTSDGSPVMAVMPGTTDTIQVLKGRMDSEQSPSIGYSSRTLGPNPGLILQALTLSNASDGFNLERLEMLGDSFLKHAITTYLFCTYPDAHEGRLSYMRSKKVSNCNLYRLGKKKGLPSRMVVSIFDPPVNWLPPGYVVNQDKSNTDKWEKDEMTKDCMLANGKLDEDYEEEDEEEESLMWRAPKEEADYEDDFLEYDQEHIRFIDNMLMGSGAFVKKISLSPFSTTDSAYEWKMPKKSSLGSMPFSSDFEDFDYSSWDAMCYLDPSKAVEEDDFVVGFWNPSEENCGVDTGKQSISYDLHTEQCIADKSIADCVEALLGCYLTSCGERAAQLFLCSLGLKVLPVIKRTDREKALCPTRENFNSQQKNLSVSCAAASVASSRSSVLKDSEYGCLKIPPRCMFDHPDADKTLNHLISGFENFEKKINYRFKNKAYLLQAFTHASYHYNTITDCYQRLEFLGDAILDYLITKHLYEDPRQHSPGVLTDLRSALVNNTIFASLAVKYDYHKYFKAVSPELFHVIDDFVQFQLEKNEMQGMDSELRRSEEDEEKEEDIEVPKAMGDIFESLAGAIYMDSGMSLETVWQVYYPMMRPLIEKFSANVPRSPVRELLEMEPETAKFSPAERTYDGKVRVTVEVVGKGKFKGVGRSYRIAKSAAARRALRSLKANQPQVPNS
For the compound `CCOc1c(Br)cc(CNCCc2c[nH]c3ccccc23)cc1OC`, the z-score is 6.45 (active).

Regarding `CC[N+]1(C)CCCC(OC(=O)C(O)(c2ccccc2)c2ccccc2)C1` (stereo not given), the z-score was -0.07.

`CN(C)C(=O)Oc1nnc(SCCS(=O)(=O)c2ccc(F)cc2)n1C1CC1`: the z-score was -1.56.

For the compound `Fc1ccccc1CN1CCN(Cc2ccc3c(c2)OCO3)CC1`, the z-score was -0.5.

For the compound `Cc1cccc(-c2nc(C)cc(OC(=O)N(C)C)n2)c1`, the z-score was -0.47.
